Calls of active or inactive are those of the source. Rule for the calls: active = hit-call score of the fitted dose curve at least 0.9, where 1 is the maximum; inactive = score below 0.9.

The term AC50 denotes the midpoint of the concentration-response curve, whichever way the signal moves.

Cytochrome P450 3A7 (Homo sapiens), sequence (P24462 whole entry, looked up): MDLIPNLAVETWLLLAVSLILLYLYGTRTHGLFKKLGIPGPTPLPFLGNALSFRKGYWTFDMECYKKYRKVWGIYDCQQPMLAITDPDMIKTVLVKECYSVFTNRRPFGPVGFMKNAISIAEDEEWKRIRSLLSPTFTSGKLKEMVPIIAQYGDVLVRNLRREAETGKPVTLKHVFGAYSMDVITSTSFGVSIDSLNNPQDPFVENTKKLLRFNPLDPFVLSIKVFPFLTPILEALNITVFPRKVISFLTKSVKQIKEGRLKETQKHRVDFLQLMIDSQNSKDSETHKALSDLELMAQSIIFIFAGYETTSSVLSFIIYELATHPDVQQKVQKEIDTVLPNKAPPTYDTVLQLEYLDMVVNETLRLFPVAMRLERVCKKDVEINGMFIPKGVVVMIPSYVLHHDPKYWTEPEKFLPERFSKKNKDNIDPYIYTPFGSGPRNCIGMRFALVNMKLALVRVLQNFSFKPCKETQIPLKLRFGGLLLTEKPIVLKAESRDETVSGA

Read-out in this experiment: Cytochrome P450 3A7 (Homo sapiens) (UniProt P24462)
The experiment in a line: LTEA_HepaRG_CYP3A7: Life Technologies and Expression Analysis (LTEA) Assay for CYP3A7 using HepaRG (AID 2283492). The following applies: mRNA level, 48 h; actives raise or lower the signal. Here is the method:
LTEA_HepaRG is a cell based, multiplexed-readout assay that uses HepaRG, a human liver cell line, with measurements taken at 48 hours after chemical dosing on a 96-well plate.LTEA_HepaRG_CYP3A7 is one of 102 assay component(s) measured in the LTEA HepaRG cell culture assay. It is a marker of NR mediated metabolism/Undifferentiated hepatocyte.Data from the assay component LTEA_HepaRG_CYP3A7 was analyzed into 1 endpoint. This assay endpoint, LTEA_HepaRG_CYP3A7, was analyzed with bidirectional fitting relative to DMSO as the negative control and baseline of activity. Using a type of inducible reporter, measures of mRNA induction for gain or loss-of-signal activity can be used to understand regulation of transcription factor activity. To generalize the intended target to other relatable targets, this assay endpoint is annotated to the cyp intended target family, where the subfamily is xenobiotic metabolism.
A total of 1060 chemcials from the ToxCast library were tested in eight-point concentration-response experiments. Cell culture and cytotoxicity assays were conducted at Thermo Fisher Scientific's Custom Services facility (Madison, WI). A single lot of human HepaRG cells (Thermo Fisher Scientific, Frederick, MD) was used for the cell culture experiments. 96-well format collagen type I coated plates of human HepaRG cells were prepared using established methods. Briefly, cryopreserved HepaRG cells were thawed, plated at a density of approximately 100,000 cells/well in HepaRG Thaw, Plate, and General Purpose media (HPRG770, Thermo Fisher Scientific), and incubated for 48 hours. 0.5% DMSO was selected as vehicle control to balance the requisite need of DMSO in HepaRG cultures to maintain differentiation (for example, baseline metabolism, proportions of hepatocytes vs. cholangiocytes), while enabling further hepatic receptor pathway activation (for example, PXR and CAR) in response to chemical exposure. 48 hours after plating, the culture medium was replaced with HepaRG Serum-Free Incudtion Media. Cells were exposed to each test chemical in duplicate and maintained in CO2 incubators for another 48 hours. Chemical plates were thawed to room temperature and 200x concentrations of treatment groups were prepared. 8-point conentration-reponse curves were made with the highest exposure at 100 uM, followed by half-log dilutions, all in 0.5% DMSO. Each test plate contained variouse controls, induction positive controls (1mM phenobarbital), cytotoxicity positive controls ([…] aflatoxin B1), vehicle controls (0.5% DMSO), and total lysis controls (0.5% DMSO). Cell morphology images were taken using an Essen IncuCyte FLR automated microscope, with six 96-well plates imaged in about 24 minutes. Images were captured and exported and JPEG files. Spent culture media was transfered to black-well plates for the LDH assay, and remaining media was sorted at -80 C for later use. Cells were treated with RLT buffer and frozen until shipped for gene expression analysis. Total RNA was isolated from the cell suspension in 75 uL of Buffer RLT (Qiagen, Germantown, MD 20874) by Quintiles/Expression Analysis (Durham, NC) using a custom isolation procedure. Total RNA from each plate well was transferred to a preamplification plate. Fluidigm's 96.96 Dynamic ArrayTM (Fluidigm, Amsterdam, the Netherlands) technology was used for gene expression analyses by quantitative reverse transcription polymerase chain reaction (qRT-PCR, performed by Quintiles/Expression Analysis, Durham, NC)89. Standard TaqManTM Assays (Applied Biosystems/ThermoFisher Scientific, Foster City, CA) were used to assess the expression of 93 genes selected based on their selectivity and sensitivity to important hepatic receptors known to be modulated by environmental chemicals; importance in human hepatocyte functionality; and hepatotoxicity. […]
In the case of `CC(O)CO` (stereo not given), the outcome was inactive. Consider `Oc1cccc(O)c1`, for which the result was inactive. For `CCC(=C(c1ccc(O)cc1)c1ccc(OCCN(C)C)cc1)c1ccccc1`, the AC50 is 3.5 µM (active). Same read-out and setting: to `Cc1cc(CCN2CCN(c3nsc4ccccc34)CC2)cc2c1NC(=O)CC2(C)C` belongs 79.5 µM (active).

As for `CCCCOCCO`, the result was inactive. For `CC(C)(C)CC(C)(C)c1ccc(O)c(-n2nc3ccccc3n2)c1`, the molecule was called inactive.

`OC1CCC(C2CCCCC2)CC1` (stereo not given): the molecule was called inactive. In the case of `C[C@@H]1C[C@H]2[C@@H]3CCC4=CC(=O)C=C[C@]4(C)[C@@]3(F)[C@@H](O)C[C@]2(C)[C@@]1(O)C(=O)COP(=O)(O)O`, the call was inactive. Take `CN1CCN(c2ccccc2/C=C2\SCCN(c3ccc(Cl)c(Cl)c3)C2=O)CC1`: the result was inactive. For `NC(=O)N1C(=O)C(C(=O)c2cc(Cl)cs2)c2cc(F)c(Cl)cc21` (stereo not given), the half-maximal activity concentration (AC50) was 24.8 µM (active). Consider `COc1ccc([N+](=O)[O-])cc1N`, for which the call was inactive.

Consider `C=C(C)C(=O)OCCC(F)(F)C(F)(F)C(F)(F)C(F)(F)C(F)(F)C(F)(F)F`, for which the outcome was inactive. Turning to `CC(C)(C)c1ccc(O)c(C(C)(C)C)c1`, the outcome was inactive.

Consider `Cc1oc(-c2ccccc2)nc1CCOc1ccc(C[C@H](Nc2ccccc2C(=O)c2ccccc2)C(=O)O)cc1`, for which the AC50 is 25.7 µM (active).

On to `Oc1cc2ccccc2c2ccccc12`, for which the result was inactive. For the molecule `CCCCCCCCCCCCc1ccccc1S(=O)(=O)O`, the AC50 is 88 µM (active).

Consider `CCCCCCCCCCCCN1CCCC1=O`, for which the result was inactive.

Consider `CC(C)(C)c1cc(C(C)(C)C)c(O)c(C(C)(C)C)c1`, for which the AC50 is 10.9 µM (active). As to `c1ccc2c(c1)ccc1ccccc12`, the AC50 was 5.99 µM (active). For `CCC(C)(C)C1CCC(O)CC1` (stereo not given), the result was inactive. Same read-out and setting: to `CN(C)C=O` belongs “inactive”; to `OCCC(F)(F)C(F)(F)C(F)(F)C(F)(F)C(F)(F)C(F)(F)C(F)(F)C(F)(F)F`, “inactive”. The same measure, in the same setting: next, `CC(C)(C)c1cccc(C(C)(C)C)c1O`: “inactive”.

For the molecule `CCOC(=O)CC(O)(CC(=O)OCC)C(=O)OCC`, the molecule was classed as inactive.

`CC[C@H](c1ccc(O)cc1)[C@@H](CC)c1ccc(O)cc1`: the molecule was classed as inactive.

Take `CCCCC(CC)COC(=O)CCCCC(=O)OCC(CC)CCCC` (stereo not given): the result was inactive.

With `OCCC(F)(F)C(F)(F)C(F)(F)C(F)(F)C(F)(F)C(F)(F)F`, the molecule was called inactive.

Take `CCCCCCCCCCCCCCCS(=O)(=O)Oc1ccccc1`: the AC50 is 8.39 µM (active). As for `CC(=O)CC(C)(C)O`, the outcome was inactive. Regarding `CCN(CC)CCNc1ccc(CNC=O)c2sc3ccc(OC)cc3c(=O)c12`, the AC50 is 3.36 µM (active). With `CC(C)CCCCCCOC(=O)CCCCC(=O)OCCCCCCC(C)C`, the molecule was called inactive.

Consider `CCCCC(CC)COC(=O)CCCCC(=O)OCc1ccccc1` (stereo not given), for which the result was inactive. For `CN1CCC[C@H]1c1cccnc1`, the molecule was called inactive. As for `COCC(C)O` (stereo not given), the outcome was inactive. On to `CC[C@H](C)[C@@H](C(=O)O)n1sc2ccccc2c1=O`, for which the call was inactive.

With `OC1CCCCC1`, the outcome was inactive.

As to `Nc1cccc2c(N)cccc12`, the molecule was classed as inactive. On to `COC(=O)CCCCC(=O)OC`, for which the result was inactive. Consider `CCc1nn(C2CCCCC2)c2cc(C3(C#N)CCC(C(=O)O)CC3)ccc12` (stereo not given), for which the AC50 is 87.8 µM (active). Regarding `Cc1cc(C)c(O)c(C)c1`, the AC50 was 7.49 µM (active).

(Values after PubChem BioAssay (EPA / NIEHS).)
